Assay results from PubChem BioAssay (EPA / NIEHS).
“And” between values parts separate entries of the source, which are not always exact repeats. Equal values may be shown once. The source made the active and inactive calls. Rule for the calls: active = hit-call score of the fitted dose curve at least 0.9, where 1 is the maximum; inactive = score below 0.9.

The compounds below were run on Tumor necrosis factor (Homo sapiens) (UniProt P01375) (assay: BSK_LPS_TNFa: BioMAP Diversity Plus: LPS Assay for Tumour Necrosis Factor alpha (TNFa) Biomarker Activity (AID 2283085)). Details: primary human HUVEC with PBMC; actives raise or lower the signal.
Protocol: BSK_LPS is a cell-based, multiplexed-readout assay that uses umbilical vein endothelium and peripheral blood mononuclear cells, a human vascular primary cell co-culture, with measurements taken at 24 hours after chemical dosing in a 96-well plate.BSK_LPS_TNFa is an assay component measured in the BSK_LPS assay. It measures TNF-a antibody related to regulation of gene expression using ELISA technology.Data from the assay component BSK_LPS_TNFa was analyzed into 1 assay endpoint. This assay endpoint, BSK_LPS_TNFa, was analyzed with bidirectional fitting relative to DMSO as the negative control and baseline of activity. Using a type of binding reporter, gain or loss-of-signal activity can be used to understand changes in the signaling as they relate to the gene TNF. Furthermore, this assay endpoint can be referred to as a primary readout, because this assay has produced multiple assay endpoints where this one serves a signaling function. To generalize the intended target to other relatable targets, this assay endpoint is annotated to the cytokine intended target family, where the subfamily is inflammatory factor.
The levels of cell surface (or secreted, indicated by the prefix "s") biomarker endpoints were measured by ELISA. Overt cytotoxicity to cells in confluent adherent cultures (all systems other than the BT system) was assessed by measuring total protein levels using sulforhodamine B (SRB) staining in parallel cultures at the time of biomarker measurements, indicated as SRB endpoints. For proliferation assays for adherent cell types, individual cell types are cultured at sub-confluence and relative cell numbers quantified by SRB staining at time points optimized for each system (48 h: 3C and CASM3C systems; 72 h: BT and HDF3CGF systems; 96 h: SAg system). SRB was performed by staining cells with 0.1% SRB after fixation with 10% TCA and reading wells at 560 nm.Viability and proliferation of PBMC (T cells) was quantified by Alamar Blue reduction for the SAg and BT systems. For PBMC viability (referred to as PBMC Cytotoxicity within the assay endpoint names), cells were plated (75,000/well in a 96-well plate) and then chemical samples added for 1 h before addition of activators, SEB and TSST-1 (20 ng/mL final concentration each). Cells were incubated for 90 h. Then, Alamar Blue (20 uL/well) (Invitrogen, Cat DAL1100) was added for 6 h, and the plates were read with a fluorescence microplate reader at 546/580 nm (excitation/emission). For PBMC proliferation, cells were plated and activated as above but incubated for only 16 h prior to addition of Alamar Blue. Plates were read after 6 h.

Chain of Tumor necrosis factor (Homo sapiens) (P01375 whole entry, looked up): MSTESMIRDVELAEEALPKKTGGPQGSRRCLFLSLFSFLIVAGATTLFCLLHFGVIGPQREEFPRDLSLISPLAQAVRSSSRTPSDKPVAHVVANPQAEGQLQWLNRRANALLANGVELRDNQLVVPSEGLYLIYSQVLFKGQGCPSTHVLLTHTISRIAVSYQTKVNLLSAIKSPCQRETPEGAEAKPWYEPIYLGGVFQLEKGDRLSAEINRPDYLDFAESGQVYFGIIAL

| SMILES | outcome | AC50 |
| --- | --- | --- |
| CC(C)(C)c1cc(C(C)(C)C)c(O)c(C(C)(C)C)c1 | inactive |  |
| OC1CCC(C2CCCCC2)CC1 (stereo not given) | inactive |  |
| CCCCCCCCCCCCCC[N+](C)(C)C |  | 11 µM (active) |
| CCCCC(CC)COC(=O)CCCCC(=O)OCC(CC)CCCC (stereo not given) |  | 3.97 µM (active) |
| C[C@@H]1C[C@H]2[C@@H]3CCC4=CC(=O)C=C[C@]4(C)[C@@]3(F)[C@@H](O)C[C@]2(C)[C@@]1(O)C(=O)COP(=O)(O)O |  | 4.47 µM (active) and 3.6 µM (active) and 5.06 µM (active) |
| c1ccc2c(c1)ccc1ccccc12 | inactive |  |
| CC(C)(C)c1ccc(O)c(C(C)(C)C)c1 |  | 13.2 µM (active) |
| COCC(C)O (stereo not given) | inactive |  |
| CCCCCCCCOC(=O)CCCCCCCCC(=O)OCCCCCCCC | inactive |  |
| CCc1ccc(CCOc2ccc(CC3SC(=O)NC3=O)cc2)nc1 (stereo not given) | inactive |  |
| CCCCCCCCCCCCCCCS(=O)(=O)Oc1ccccc1 | inactive |  |
| Cc1cc(C)c(O)c(C)c1 |  | 0.352 µM (active) |
| CN1CCC[C@H]1c1cccnc1 | inactive |  |
| CC(=O)CC(C)(C)O | inactive |  |
| C#C[C@]1(O)CC[C@H]2[C@@H]3CCC4=CC(=O)CC[C@@H]4[C@H]3CC[C@@]21C |  | 4.11 µM (active) |
| Cc1cc(CCN2CCN(c3nsc4ccccc34)CC2)cc2c1NC(=O)CC2(C)C |  | 8.98 µM (active) |
| COC(=O)CCCCC(=O)OC | inactive |  |
| Oc1cccc(O)c1 | inactive |  |
| CC[C@H](c1ccc(O)cc1)[C@@H](CC)c1ccc(O)cc1 |  | 30.6 µM (active) |
| COc1ccc([N+](=O)[O-])cc1N | inactive |  |

| SMILES | outcome | AC50 |
| --- | --- | --- |
| CC(C)CCCCCCOC(=O)CCCCC(=O)OCCCCCCC(C)C | inactive |  |
| CC[C@H](C)[C@@H](C(=O)O)n1sc2ccccc2c1=O |  | 20 µM (active) |
| NCC(F)(F)C(F)(F)C(F)(F)C(F)(F)C(F)(F)C(F)(F)C(F)(F)F | inactive |  |
| CC#C[C@]1(O)CC[C@H]2[C@@H]3CCC4=CC(=O)CCC4=C3[C@@H](c3ccc(N(C)C)cc3)C[C@@]21C | inactive |  |
| NC(=O)N1C(=O)C(C(=O)c2cc(Cl)cs2)c2cc(F)c(Cl)cc21 (stereo not given) | inactive |  |
| ClC1=C(Cl)C(Cl)(Cl)C(Cl)=C1Cl |  | 18.4 µM (active) |
| CCCCCCC(=O)O | inactive |  |
| CCc1nn(C2CCCCC2)c2cc(C3(C#N)CCC(C(=O)O)CC3)ccc12 (stereo not given) |  | 0.358 µM (active) |
| CCCCCCCCCCCCc1ccccc1S(=O)(=O)O | inactive |  |
| OC1CCCCC1 | inactive |  |
| O=C(OCCOCCOC(=O)c1ccccc1)c1ccccc1 |  | 3.97 µM (active) |
| CCC(C)(C)C1CCC(O)CC1 (stereo not given) | inactive |  |
| OCCC(F)(F)C(F)(F)C(F)(F)C(F)(F)C(F)(F)C(F)(F)F | inactive |  |
| CCC(=C(c1ccc(O)cc1)c1ccc(OCCN(C)C)cc1)c1ccccc1 |  | 13.6 µM (active) |
| N#C[C@@H]1CC(F)(F)CN1C(=O)CNC1CC2CCC(C1)N2c1ncccn1 (stereo not given in full) | inactive |  |
| c1ccc2c(c1)Cc1ccccc1-2 | inactive |  |
| CC1=C(/C=C/C(C)=C/C=C/C(C)=C/C(=O)O)C(C)(C)CCC1 |  | 0.358 µM (active) |
| CCCCC(CC)COC(=O)CCCCC(=O)OCc1ccccc1 (stereo not given) | inactive |  |
| NC(=O)N(O)[C@@H]1C=C[C@H](Oc2cccc(Oc3ccc(F)cc3)c2)C1 | inactive |  |
| CN1CCN(c2ccccc2/C=C2\SCCN(c3ccc(Cl)c(Cl)c3)C2=O)CC1 |  | 20 µM (active) |
